Source: PubChem BioAssay (several laboratories)
PAX8 inh HTS: inhibitors of PAX8-driven TPO luciferase reporter, primary screen, RMG-I cells, single concentration. AID 652154, 2013. hit rate 1.2% among 360,000. SteadyGlo, 24 h. inhibition, % at 12.6 µM;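 active means mean replicate inhibition at least 60% with every replicate also reaching 60%; inconclusive means only one of the two criteria is met; inactive means mean below 60% and not all replicates reaching 60%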;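 further: luciferase light reporting Pax8 driven TPO promoter activity; plate controls were median of neutral control wells for no effect and mitoxantrone controls for full effect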
LMP1 NFkB inh: EBV LMP1-driven NF-kappaB luciferase reporter inhibitors, primary screen, cell-based, luminescence, single point | LMP1-induced NF-kappaB luciferase reporter cells | inhibition, % at 12.5 µM | hit rate 0.69% among 350,000; in the data active means inhibition above about 41%; inconclusive means no clear call, values can overlap the other calls;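 further: 0% = neutral control wells and 100% = reference inhibitor control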
Shn3 inh set2: reduction of Shn3 3'UTR firefly luciferase signal, primary screen, Schnurri-3 inhibitor project, cell-based, Clone20 osteoblasts, set 2; Clone20 osteoblast Shn3 3'UTR firefly luciferase, 24 h; inhibition, % at 12.5 µM; hit rate 0.52% among 360,000; AID 588674, 2011;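 active means mean inhibition of at least 75% with every replicate also reaching 75%; inconclusive means mean inhibition at least 75% but some replicate below; inactive means mean inhibition below 75%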;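 further: 0% = median of neutral control wells and 100% = pilot-screen positive control compound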
TRPM1 prom inh: inhibitors of MITF-dependent TRPM1 promoter reporter, primary screen, cell-based, SK-MEL-5, single point, luciferase. SK-MEL-5 TRPM1 promoter luciferase, 24 h. inhibition, % at 12.5 µM. hit rate 0.83% among 330,000;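 active means mean inhibition across replicates of 60% or more, whatever share of single replicates reaches that level; inconclusive means some that reach 60%, reason not given; inactive means mean inhibition across replicates below 60%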
HIF-2a block: HIF-2a reporter inhibitors, primary screen, luminescence, 786-0 RCC cells | 786-0 RCC cells HIF-2a reporter, luciferase luminescence, overnight | inhibition, % at 18.8 µM | hit rate 0.72% among 360,000 | AID 624352, 2012;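 active means inhibition of the luminescence signal of 40% or more relative to plate controls, in a single-dose primary screen at 18.75 µM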
Peg3 prom inh: Peg3 promoter-driven luciferase inhibitors, primary screen, cell-based, HeLa, luciferase luminescence; HeLa PEG-Prom luciferase reporter, overnight; inhibition, % at 20 µM; hit rate 1.7% among 360,000; AID 588405, 2011;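 active means inhibition of at least 50% at 20 µM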
Active calls of the source: *; ? = inconclusive; · = no result given. Rows were chosen to be rich in hits. Some 2.8% of all compounds tested hit in one or more screens of this group.

SMILES | PAX8 inh HTS | LMP1 NFkB inh | Shn3 inh set2 | TRPM1 prom inh | HIF-2a block | Peg3 prom inh
C[C@H]1CCCCO[C@H](CN(C)Cc2ccc(C(F)(F)F)cc2)[C@@H](C)CN([C@@H](C)CO)C(=O)c2cc(NC(=O)Nc3ccccc3)ccc2O1 | 59.9 | · | · | · | · | ·
COc1ccc(NC(=O)Nc2ccc3c(c2)C(=O)N([C@H](C)CO)C[C@H](C)[C@H](CN(C)C(=O)Nc2ccc4c(c2)OCO4)OCCCC[C@@H](C)O3)cc1 | -0.2 | · | · | · | · | ·
CCOc1cc(CNCCCN2CCOCC2)cc(Cl)c1OCC(=O)NC(C)(C)C | -8.1 | 7.3 | -17.5 | -5.3 | 11.2 | -34.0
O=C(Nc1cc(Cl)ccc1-n1cncn1)c1ccc([N+](=O)[O-])o1 | 63.0* | -3.4 | -28.1 | 52.6 | 15.4 | 8.7
CCCC(c1nnnn1Cc1ccc(OC)cc1)N1CCN(c2ccccc2)CC1 (centres undefined) | · | 2.9 | 89.2* | -4.2 | -3.1 | 21.6
COc1ccc(-c2cc(-c3nnc(COC(=O)C4CC4)o3)c3ccccc3n2)cc1OC | -7.1 | -0.4 | 7.7 | -6.6 | -19.5 | 21.6
O=C(Cn1cc(C(F)(F)F)ccc1=O)Nc1ccc2c(c1)OCO2 | 95.4* | -0.5 | 12.9 | · | -9.6 | -9.6
C/C=C(\C)C(=O)OC1CC(C)(C)C[C@H]2C3=CC[C@@H]4[C@@]5(C)CCC(O[C@@H]6O[C@@H](C(=O)O)[C@@H](O)C(O[C@@H]7OC[C@H](O)[C@@H](O)[C@@H]7O[C@@H]7OC(CO)C(O)[C@@H](O)[C@@H]7O)C6O[C@@H]6OC(CO)C(O)C(O)C6O)[C@@](C)(CO)[C@@H]5CC[C@]4(C)[C@]3(C)CC(O)[C@@]12CO (some centres undefined) | 74.6* | 8.1 | 9.5 | 45.9 | 6.1 | 59.5*
CC(=O)N1CCCCN2[C@H](CO)[C@@H](c3ccc(-c4ccc(F)cc4)cc3)[C@H]2C1 | -13.6 | · | · | · | · | ·
C[C@@H]1CN([C@H](C)CO)C(=O)c2cccc(NS(=O)(=O)c3ccccc3)c2O[C@@H]1CN(C)S(=O)(=O)c1ccc(Cl)cc1 | 12.9 | · | · | · | · | ·
C/C=C/c1ccc([C@@H]2[C@@H](CO)N3CCCCN(S(=O)(=O)c4cccc(C)c4)C[C@@H]23)cc1 | -0.2 | · | · | · | · | ·
COc1cc(CCc2ccccc2)c(C(=O)O)c(O)c1C/C=C(/C)CCC=C(C)C | -11.4 | 6.9 | 1.2 | -4.4 | -1.4 | 56.9*
COc1ccc(-n2c(SCC(=O)Nc3ccc4c(c3)OCO4)nc3c(c2=O)SCC3)cc1 | 13.4 | 76.0* | -3.9 | 2.5 | 20.6 | 14.7
Cc1ccc(S(=O)(=O)N(C)C[C@@H]2Oc3ccc(NC(=O)Nc4ccc(C(F)(F)F)cc4)cc3CC(=O)N([C@H](C)CO)C[C@@H]2C)cc1 | 97.2* | · | · | · | · | ·
CCOC(=O)C1CCN(C(=O)CCc2c(C)nc3c(-c4ccc(F)cc4)c(C)nn3c2C)CC1 | 1.4 | -0.6 | -3.2 | · | 27.8 | 25.9
C[C@H](CO)N1C[C@H](C)[C@@H](CN(C)S(C)(=O)=O)OCCCC[C@H](C)Oc2ccc(NC(=O)Nc3ccccc3)cc2C1=O | 8.3 | · | · | · | · | ·
CC(CCc1ccco1)N(C)S(=O)(=O)c1csc(C(N)=O)c1 (centres undefined) | -9.1 | 51.9* | 3.2 | -9.4 | 14.9 | 15.5
Cc1onc(-c2c(F)cccc2Cl)c1C(=O)Nc1sc2c(c1C(N)=O)CCC2 | · | 3.0 | 36.3 | 12.8 | -3.1 | 51.9*
Oc1ccc(Nc2nc3ccccc3nc2Nc2ccc(O)cc2)cc1 | · | 15.4 | 55.3 | 65.8* | 75.0* | 96.4*
Cc1ccc(S(=O)(=O)N(C)C[C@@H]2Oc3cc(C#Cc4ccncc4)ccc3S(=O)(=O)N([C@H](C)CO)C[C@H]2C)cc1 | 106.1* | · | · | · | · | ·
C[C@H]1CCCCO[C@@H](CN(C)C)[C@@H](C)CN([C@@H](C)CO)C(=O)c2cc(NS(=O)(=O)c3ccc(Cl)cc3)ccc2O1 | 3.0 | · | · | · | · | ·
C[C@@H]1CCCCO[C@@H](CN(C)S(=O)(=O)c2ccc(Cl)cc2)[C@H](C)CN([C@H](C)CO)C(=O)c2cc(NS(=O)(=O)c3cccs3)ccc2O1 | 70.4* | · | · | · | · | ·
CCCNC(=O)N1CC(=O)N2[C@H](CO)[C@@H](c3ccc(C#Cc4cccc(F)c4)cc3)[C@@H]2C1 | 3.7 | · | · | · | · | ·
CCCCS(=O)(=O)/C=C\C1C2C=CC(C2)C1S(=O)(=O)CCCC (centres undefined) | · | -0.6 | 10.0 | -8.2 | 11.7 | 11.9
COc1cc2cc(c1Cl)N(C)C(=O)CC(OC(=O)C(C)N(C)C(C)=O)C1(C)OC1C(C)C1CC(O)(NC(=O)O1)C(OC)C=CC=C(C)C2 (centres undefined) | 74.2* | 0.4 | 4.0 | 31.4 | 31.2 | -4.9
SMILES | PAX8 inh HTS | LMP1 NFkB inh | Shn3 inh set2 | TRPM1 prom inh | HIF-2a block | Peg3 prom inh
CCN(CC)c1ccc(CNc2nc3ccccc3n2CCN2CCCCC2)cc1 | 15.7 | 1.4 | 92.4* | -1.3 | 1.1 | 44.0
C[C@@H](NC(=O)C[C@H]1CC[C@H]2[C@@H](COC[C@@H](O)CN2C(=O)Nc2cccc(F)c2)O1)c1ccccc1 | 7.9 | · | · | · | · | ·
COC(=O)C1=C(C(=O)OC)[C@@H]2N(Cc3ccccc3)c3ccccc3[C@@]23C[C@@H](C(=O)OC)N(C(=O)CC(C)C)C3=N1 | 11.7 | 5.0 | -7.3 | -0.4 | 19.7 | 9.9
O=C(CC1CC1)Nc1ccc2c(c1)[C@H]1C[C@@H](CC(=O)NC3CCCC3)O[C@H](CO)[C@H]1O2 | 6.2 | · | · | · | · | ·
O=[N+]([O-])c1ccc(S(=O)Cc2ccccc2)c([N+](=O)[O-])c1 (centres undefined) | 121.1* | 28.6 | 95.0* | 97.0* | 93.0* | 96.1*
CCC(C)Nc1nc(-c2ccccn2)nc2ccccc12 (centres undefined) | 27.8 | 48.1* | ? | 27.0 | 4.4 | 31.5
CC[C@]12c3[nH]c4ccc(OC)cc4c3CCN1C(=O)C(CC(=O)NCC13CC4CC(CC(C4)C1)C3)C[C@@H]2C(=O)N1CCN(C(=O)c2ccco2)CC1 (some centres undefined) | · | 4.2 | 19.1 | 10.7 | -2.7 | 14.1
CCC(=O)Nc1ccc2c(c1)C(=O)N(C)C[C@@H](OC)[C@@H](C)CN(CC1CC1)[C@@H](C)CO2 | -1.8 | · | · | · | · | ·
C[C@@H]1CCCCO[C@@H](CN(C)Cc2ccc(C(F)(F)F)cc2)[C@H](C)CN([C@@H](C)CO)C(=O)c2cc(NS(=O)(=O)c3ccccc3)ccc2O1 | 110.7* | · | · | · | · | ·
CCOC(=O)CSC1=C(C#N)C(c2ccc(C)o2)CC(=O)N1 (centres undefined) | 64.7* | 0.0 | 5.8 | 28.2 | 25.4 | -19.3
Cc1onc(-c2ccccc2)c1C(=O)N/N=C/c1ccco1 | -9.9 | -3.0 | 2.4 | -2.8 | 11.5 | 8.7
CC(C)(C)C(=O)Cn1c(=N)n(Cc2ccccc2)c2ccccc21 | · | -0.4 | 7.6 | -8.9 | 16.7 | 13.3
C[C@@H]1CCCCO[C@H](CN(C)S(=O)(=O)c2cn(C)cn2)[C@@H](C)CN([C@H](C)CO)C(=O)c2cc(NS(=O)(=O)c3cccs3)ccc2O1 | -14.3 | · | · | · | · | ·
COC(=O)C1=C(C(=O)OC)[C@@H]2N(Cc3ccccc3)c3ccccc3[C@@]23C[C@@H](C(=O)OC)N(C(=O)c2cc(C)oc2C)C3=N1 | 15.6 | -1.9 | -1.0 | -1.1 | 5.3 | 55.0*
